15 sequences from publication PMC3218832 can be followed below.

Some targets named below: RELARELA (p65 homodimer) (Homo sapiens, UniProt Q04206 1-307); p50p50 homodimer (Homo sapiens, UniProt P19838 7-356); RELB subunit;p50 subunit (Homo sapiens;Homo sapiens, UniProt Q01201;P19838 120-401;7-356).
What all share (assay): protein binding microarray; high values mean tight binding
Common to all, as to conditions: dsDNA, one strand shown

A further assay has as its target T1, p52p52 homodimer (Homo sapiens, UniProt Q00653 4-332).
T1 sequence: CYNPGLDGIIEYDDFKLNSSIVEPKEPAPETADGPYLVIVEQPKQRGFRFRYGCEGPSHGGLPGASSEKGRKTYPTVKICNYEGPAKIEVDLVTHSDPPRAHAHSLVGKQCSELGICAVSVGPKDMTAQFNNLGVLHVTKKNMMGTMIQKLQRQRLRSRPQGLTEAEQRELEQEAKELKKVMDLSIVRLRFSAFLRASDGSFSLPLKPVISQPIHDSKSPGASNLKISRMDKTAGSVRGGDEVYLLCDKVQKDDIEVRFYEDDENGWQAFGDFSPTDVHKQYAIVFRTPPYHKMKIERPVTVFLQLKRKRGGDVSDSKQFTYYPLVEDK

Assay [1] concerns the target RELA (p65) subunit of heterodimer;p50 subunit (Homo sapiens;Homo sapiens, UniProt Q04206;P19838 1-307;7-356).
The target in assay [2] is RELA (p65) subunit of heterodimer;p52 subunit (Homo sapiens;Homo sapiens, UniProt Q04206;Q00653 1-307;4-332).
The target of the next assay is T2, RELB subunit;p52 subunit (Homo sapiens;Homo sapiens, UniProt Q01201;Q00653 120-401;4-332).
T2 sequence 1: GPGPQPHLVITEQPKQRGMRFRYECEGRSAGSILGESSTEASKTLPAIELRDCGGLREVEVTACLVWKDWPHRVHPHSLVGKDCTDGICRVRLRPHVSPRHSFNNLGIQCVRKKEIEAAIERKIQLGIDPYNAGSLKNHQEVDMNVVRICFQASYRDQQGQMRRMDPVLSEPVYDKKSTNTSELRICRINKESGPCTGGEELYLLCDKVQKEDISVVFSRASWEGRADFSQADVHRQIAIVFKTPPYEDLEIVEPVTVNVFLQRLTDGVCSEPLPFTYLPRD
T2 sequence 2: T1 sequence

Assay [3] has as its target C-Rel subunit;p50 subunit (Homo sapiens;Homo sapiens, UniProt Q04864;P19838 1-285;7-356).
Assay [4] has as its target T3, C-Rel subunit;p52 subunit (Homo sapiens;Homo sapiens, UniProt Q04864;Q00653 1-285;4-332).
T3 sequence 1: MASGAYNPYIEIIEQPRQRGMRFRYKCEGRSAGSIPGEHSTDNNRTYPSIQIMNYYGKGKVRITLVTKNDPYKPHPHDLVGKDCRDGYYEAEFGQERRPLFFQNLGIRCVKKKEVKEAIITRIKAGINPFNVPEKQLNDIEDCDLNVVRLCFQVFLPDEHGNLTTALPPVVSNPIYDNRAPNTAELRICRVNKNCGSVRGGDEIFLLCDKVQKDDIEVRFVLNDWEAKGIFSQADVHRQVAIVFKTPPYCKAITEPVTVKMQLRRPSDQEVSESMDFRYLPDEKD
T3 sequence 2: T1 sequence

Chain of RELARELA (p65 homodimer) (Q04206 1-307): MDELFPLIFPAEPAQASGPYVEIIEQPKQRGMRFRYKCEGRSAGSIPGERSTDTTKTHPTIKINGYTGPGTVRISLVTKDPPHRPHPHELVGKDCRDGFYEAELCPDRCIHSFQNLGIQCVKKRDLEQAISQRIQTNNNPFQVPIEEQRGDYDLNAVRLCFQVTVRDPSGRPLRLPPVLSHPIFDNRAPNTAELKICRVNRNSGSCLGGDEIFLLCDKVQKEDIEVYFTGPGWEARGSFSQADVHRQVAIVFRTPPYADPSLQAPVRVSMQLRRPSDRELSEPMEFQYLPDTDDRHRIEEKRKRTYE
Chain of RELA (p65) subunit of heterodimer;p50 subunit (Q04206 1-307, chain 1 of 2): as the sequence (Q04206 1-307) above
Chain of RELA (p65) subunit of heterodimer;p50 subunit (P19838 7-356, chain 2 of 2): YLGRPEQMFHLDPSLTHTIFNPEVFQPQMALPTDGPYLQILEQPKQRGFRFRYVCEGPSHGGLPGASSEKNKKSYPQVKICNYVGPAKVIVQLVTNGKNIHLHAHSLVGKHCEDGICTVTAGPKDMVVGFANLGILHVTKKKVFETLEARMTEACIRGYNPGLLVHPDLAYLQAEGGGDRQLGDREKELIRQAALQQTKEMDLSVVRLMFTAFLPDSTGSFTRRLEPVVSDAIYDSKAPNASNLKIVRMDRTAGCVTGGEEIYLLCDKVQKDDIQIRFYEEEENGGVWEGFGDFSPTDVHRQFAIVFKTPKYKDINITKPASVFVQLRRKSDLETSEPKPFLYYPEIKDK
Chain of p50p50 homodimer (P19838 7-356): as the sequence (P19838 7-356, chain 2 of 2) above

As to GGGTAGTTCCT, the binding signal is 0.746 z-score in the assay with RELARELA (p65 homodimer); 0.495 z-score with p50p50 homodimer; 0.541 z-score with p52p52 homodimer; 0.394 z-score in [1]; 0.345 z-score in assay [2]; -0.0983 z-score with RELB subunit;p50 subunit. The binding signal worked out at 0.0547 z-score with RELB subunit;p52 subunit, 0.249 z-score in assay [3] and 0.583 z-score in assay [4].
For CGAGACGTCCT, the binding signal with RELARELA (p65 homodimer) is -0.768 z-score; in the assay with p50p50 homodimer it was -1.33 z-score; with p52p52 homodimer it was -0.73 z-score; in assay [1], -1.16 z-score; in [2] it was -0.933 z-score; with RELB subunit;p50 subunit, -1.07 z-score. For the same sequence, the figures for the binding signal (in the assay with RELB subunit;p52 subunit; in [3]; in [4]) were -0.949 z-score, -1.55 z-score and -0.864 z-score, respectively.
For the sequence AAATAATTCCT, the binding signal in the assay with RELARELA (p65 homodimer) was 0.497 z-score; with p50p50 homodimer it was -0.505 z-score; in the assay with p52p52 homodimer, -0.44 z-score; in assay [1], -0.41 z-score; in assay [2] it was -0.399 z-score; with RELB subunit;p50 subunit, -0.654 z-score. In addition, the binding signal is -0.671 z-score in the assay with RELB subunit;p52 subunit, 0.179 z-score in assay [3] and -0.124 z-score in [4].
In the case of GGATGGCTCCT, the binding signal is -0.414 z-score in the assay with RELARELA (p65 homodimer); -1.51 z-score with p50p50 homodimer; -0.721 z-score with p52p52 homodimer; -1.07 z-score in assay [1]; -1.08 z-score in [2]; -1.19 z-score with RELB subunit;p50 subunit. Also, the values for the binding signal (with RELB subunit;p52 subunit; in assay [3]; in assay [4]) were -1.05 z-score, -1.64 z-score and -0.938 z-score, respectively.
AGAGAGGTCCT: the binding signal in the assay with RELARELA (p65 homodimer) is 0.413 z-score; with p50p50 homodimer it was -1.58 z-score; with p52p52 homodimer, -0.36 z-score; in assay [1], -0.866 z-score; in assay [2], -0.592 z-score; with RELB subunit;p50 subunit, -0.624 z-score. Besides, the binding signal in the assay with RELB subunit;p52 subunit was -0.363 z-score; in assay [3], -1.31 z-score; in assay [4], -0.537 z-score.
On to GGAAATGTCCC, for which the binding signal with RELARELA (p65 homodimer) was 1.93 z-score; with p50p50 homodimer it was 0.902 z-score; with p52p52 homodimer, 1.14 z-score; in assay [1] it was 1.27 z-score; in assay [2] it was 1.05 z-score; with RELB subunit;p50 subunit, 0.938 z-score. Moreover, the binding signal in the assay with RELB subunit;p52 subunit is 0.986 z-score; in assay [3], 0.9 z-score; in assay [4], 0.975 z-score.
Regarding AAGGTTATCCC, the binding signal is -0.0178 z-score with RELARELA (p65 homodimer); -0.0329 z-score in the assay with p50p50 homodimer; 0.0211 z-score in the assay with p52p52 homodimer; -0.139 z-score in assay [1]; -0.074 z-score in assay [2]; -0.236 z-score with RELB subunit;p50 subunit. The binding signal with RELB subunit;p52 subunit is -0.173 z-score; in assay [3], -0.0847 z-score; in assay [4], -0.165 z-score.
For CGAAGTGTCCT, the binding signal in the assay with RELARELA (p65 homodimer) is -0.41 z-score; with p50p50 homodimer it was -1.95 z-score; with p52p52 homodimer, -0.44 z-score; in assay [1], -0.957 z-score; in [2], -0.797 z-score; with RELB subunit;p50 subunit, -1.13 z-score. Moreover, the binding signal in the assay with RELB subunit;p52 subunit is -0.796 z-score; in [3], -1.19 z-score; in assay [4], -0.64 z-score.
As for AGAATGCTCCC, the binding signal with RELARELA (p65 homodimer) was -0.506 z-score; with p50p50 homodimer it was -0.551 z-score; with p52p52 homodimer, -0.418 z-score; in assay [1], -0.467 z-score; in assay [2], -0.621 z-score; with RELB subunit;p50 subunit, -0.576 z-score. For the same sequence, the binding signal in the assay with RELB subunit;p52 subunit is -0.823 z-score; in [3], -0.92 z-score; in assay [4], -0.456 z-score.
Take AAGGTGTCCCT: the binding signal was -0.0449 z-score in the assay with RELARELA (p65 homodimer); 0.811 z-score with p50p50 homodimer; 0.895 z-score in the assay with p52p52 homodimer; 0.784 z-score in [1]; 0.967 z-score in assay [2]; 1.01 z-score with RELB subunit;p50 subunit. The binding signal with RELB subunit;p52 subunit was 1.5 z-score; in [3], 0.63 z-score; in [4], 0.562 z-score.
Consider CAAGAGATCCT, for which the binding signal was -0.295 z-score with RELARELA (p65 homodimer); -1.92 z-score in the assay with p50p50 homodimer; -0.611 z-score with p52p52 homodimer; -1.27 z-score in assay [1]; -1.22 z-score in [2]; -0.959 z-score with RELB subunit;p50 subunit. For the same sequence, the values for the binding signal (with RELB subunit;p52 subunit; in assay [3]; in [4]) were -0.999 z-score, -1.42 z-score and -1.16 z-score, respectively.
For the sequence AAGAAAGCCCT, the binding signal is -0.308 z-score in the assay with RELARELA (p65 homodimer); -0.8 z-score with p50p50 homodimer; -0.426 z-score with p52p52 homodimer; -0.68 z-score in assay [1]; -0.581 z-score in [2]; -0.838 z-score with RELB subunit;p50 subunit. Besides, the binding signal was -0.728 z-score in the assay with RELB subunit;p52 subunit, -0.563 z-score in assay [3] and -0.671 z-score in assay [4].
For the sequence AGGATAGCCCT, the binding signal in the assay with RELARELA (p65 homodimer) was -0.44 z-score; in the assay with p50p50 homodimer, -1.05 z-score; with p52p52 homodimer, -0.582 z-score; in assay [1], -0.78 z-score; in [2] it was -0.902 z-score; with RELB subunit;p50 subunit it was -0.841 z-score. Also, the binding signal in the assay with RELB subunit;p52 subunit was -0.772 z-score; in assay [3] it was -0.982 z-score; in assay [4], -0.688 z-score.
In the case of GAGTGCGCCCC, the binding signal with RELARELA (p65 homodimer) was -0.402 z-score; with p50p50 homodimer it was -0.17 z-score; with p52p52 homodimer, -0.0852 z-score; in assay [1], -0.178 z-score; in assay [2], 0.0378 z-score; in the assay with RELB subunit;p50 subunit, -0.305 z-score. The binding signal in the assay with RELB subunit;p52 subunit was -0.0411 z-score; in assay [3], -0.0592 z-score; in assay [4], -0.0203 z-score.
As for AGGAGGATCCT, the binding signal with RELARELA (p65 homodimer) is -0.49 z-score; in the assay with p50p50 homodimer, -1.69 z-score; with p52p52 homodimer it was -0.694 z-score; in assay [1], -0.999 z-score; in assay [2] it was -1.04 z-score; with RELB subunit;p50 subunit, -0.926 z-score. The binding signal with RELB subunit;p52 subunit was -0.821 z-score; in [3], -1.4 z-score; in assay [4], -0.915 z-score.
